An excerpt weighted towards active compounds, which were near 5.8% of everything screened.
uPA surface inh: inhibitors of cell surface uPA generation; hit rate 0.31% among 330,000; Potency, µM (titrated, usually from 38.3 µM), inactives show at the top dose activity change, negative = inhibition, most hits filed as inhibitors; cell surface uPA generation assay, qHTS; active = well fitted inhibition curve with a large enough effect; inconclusive = small, poorly fitted or top-dose-only effect; inactive = no such curve, though single readings can be large or run the other way; tested in mouse RAW 264.7 cells; also: potency is read from the fitted curve at half-maximal effect; % is scaled to controls: 0 for no effect and ±100 for the full control effect; nearly all actives have a fitted effect of over 55% in size
RORgamma inh: inhibitors of mouse ROR gamma transcriptional activity; Potency, µM (titrated, usually from 53.6 µM), inactives show at the highest dose activity change, negative = inhibition, actives largely listed as inhibitors; hit rate 5.4% among 310,000; P51450; Drosophila S2 Gal4-RORgamma UAS-luciferase reporter, 20 h; also: potency is read from the fitted curve at half-maximal effect; % is scaled to controls: 0 for no effect and ±100 for the full control effect; nearly all actives have a fitted effect of over 60% in size
Target sequence (P51450 whole entry, looked up, the tested form may be a part): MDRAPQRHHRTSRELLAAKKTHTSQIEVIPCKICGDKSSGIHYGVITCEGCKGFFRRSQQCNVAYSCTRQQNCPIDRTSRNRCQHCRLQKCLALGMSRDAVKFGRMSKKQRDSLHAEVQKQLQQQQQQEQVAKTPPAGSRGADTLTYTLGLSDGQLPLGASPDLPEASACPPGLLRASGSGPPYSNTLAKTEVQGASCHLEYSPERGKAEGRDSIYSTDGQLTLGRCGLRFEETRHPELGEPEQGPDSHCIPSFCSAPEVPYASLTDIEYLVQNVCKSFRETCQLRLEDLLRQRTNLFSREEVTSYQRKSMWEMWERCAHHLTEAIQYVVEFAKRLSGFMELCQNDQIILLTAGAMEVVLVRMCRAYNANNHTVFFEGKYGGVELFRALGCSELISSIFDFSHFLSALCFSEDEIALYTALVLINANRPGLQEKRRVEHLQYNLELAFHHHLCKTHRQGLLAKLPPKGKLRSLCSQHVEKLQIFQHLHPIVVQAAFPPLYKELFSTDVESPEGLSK
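A Gal4/UAS one-hybrid system in insect cells: metallothionein-promoter Gal4–ROR gamma fusion plus Photinus luciferase reporter. Copper sulfate 700 uM final, 20 hr ambient incubation, luminescent detection after 10 min with reagent.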
TRPV1 ag: human TRPV1 agonism | Q8NER1 | TRPV1-expressing cells, Fluo-8 calcium influx, agonist mode | activation, % at 8.33 µM | hit rate 0.19% among 320,000 | AID 540275; in the data active = activation above about 80%; inconclusive = between about 30% and that limit; also: 0% is about no effect
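TRPV1-expressing cells were cultured overnight at 35.5C and loaded with Fluo-8 calcium dye for 40 to 90 min at room temperature. After a 10 s baseline, compound was added and calcium influx was read kinetically for 3 min (ex 480/em 520 nm).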
Gal4-VP16 FLuc: inhibits Gal4-VP16 luciferase reporter, ROR gamma counter-screen; Potency, µM (top dose mostly 53.6 µM), for inactives: top-dose activity, negative = inhibition, usual class: inhibitors; hit rate 3.5% among 310,000; Drosophila S2 Gal4-VP16 UAS-luciferase, luminescence, 20 h;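 also: Gal4-VP16 expression switched on by copper sulfate through the metallothionein promoter; potency is read from the fitted curve at half-maximal effect; % is scaled to controls: 0 for no effect and ±100 for the full control effect; nearly all actives have a fitted effect of over 50% in size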
TRPV1 PAM: enhances activation of the human vanilloid receptor TRPV1; TRPV1-expressing cells, Fluo-8 calcium influx, capsaicin EC20 potentiation; potentiation, % at 8.33 µM; hit rate 0.02% among 320,000; AID 540277; in the data active = potentiation above about 80%; inconclusive = between about 30% and that limit; also: 0% is about no effect
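TRPV1-expressing cells were cultured overnight at 35.5C and loaded with Fluo-8 calcium dye for 40 to 90 min at room temperature. After a 10 s baseline, compound was added and calcium influx was read kinetically for 3 min (ex 480/em 520 nm).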
An asterisk follows results filed as active; ? = inconclusive; nt = no result given; [ ] = another dose, or the depositor's remark. Unless noted, calls follow the shape of the dose curve; as a rule, active = well fitted curve in the direction sought with a large enough effect; inconclusive = small, poorly fitted or top-dose-only effect, or another doubt; inactive = no such curve, though single readings can be large; an effect the other way counts as inactive or inconclusive.

SMILES | uPA surface inh | RORgamma inh | TRPV1 ag | Gal4-VP16 FLuc | TRPV1 PAM
O=[N+]([O-])c1cccc(-c2nn(-c3ccccc3)cc2CO)c1 | 0.1% | 1.2% | 27.5 | -3.4% | -7.2
O=C(CCNc1ccc(F)cc1)c1cccc([N+](=O)[O-])c1 | -14.7% | 12.6µM* | 2.6 | ? | -0.8
CC(C)=CCC[C@](C)(O[C@@H]1O[C@H](CO)[C@@H](O)[C@H](O)[C@H]1O)[C@H]1CC[C@]2(C)[C@@H]1[C@H](O)C[C@@H]1[C@@]3(C)CC[C@H](O[C@@H]4O[C@H](CO)[C@@H](O)[C@H](O)[C@H]4O[C@@H]4O[C@H](CO)[C@@H](O)[C@H](O)[C@H]4O)C(C)(C)[C@@H]3[C@@H](O)C[C@]12C | nt | 19.1% | nt | 1.7% | nt
CNC(=S)NCCN1CCOCC1 | 1.6% | -2.8% | -7.5 | -4.6% | 20.5
Cc1ccc(NC(=O)C2CC(=O)N/C(=N/N=C/c3ccco3)S2)cc1C (stereo unspecified) | 0.9% | ? | 3.9 | -16.7% | -6.1
CCCOc1ccc(-c2c(C(=O)N/N=C/c3ccc(C)o3)nnn2-c2nonc2N)cc1 | -0.9% | 3.55µM* | 3.1 | 5.62µM* | 5.8
O=C1C(Cl)=C(NCCN2CCOCC2)C(=O)c2ncccc21 | nt | 4.47µM* | nt | 2.82µM* | nt
CN(C)/C=N/C(=S)Nc1ccc(Cl)cc1Cl | 0.8% | 12.6µM* | -3.0 | 4.8%[10 µM] | 3.7
CCn1c(C)nc2cc(C(=O)N/N=C/c3ccc(O)c(O)c3O)ccc21 | -0.6% | 0.5% | -2.5 | -6.0%[10 µM] | 9.7
Cc1sc(N/N=C/c2cccs2)nc1-c1ccccc1 | 6.6% | 7.08µM* | 0.6 | 10µM* | -4.9
CC(C)(C)c1ccc(C(=O)Nc2ccc(Cl)cc2)cc1 | 1.2% | 3.1% | 80.4* | -4.7% | 7.8
CN(C)S(=O)(=O)c1cccc(NC(=S)NCCc2ccccn2)c1 | -0.6% | 14.9% | 0.2 | 8.2% | -3.8
CC(C)(C)N1C(=O)[C@H]2[C@H]3[C@H](O)[C@H](O)C/C(=N/OC[C@@H](O)COCc4ccco4)[C@H]3CC[C@@H]2C1=O | nt | -14.6%[10 µM] | nt | 3.2%[10 µM] | nt
COc1ccccc1NC(=S)N1CCN(c2nc(-c3ccccc3)cs2)CC1 | 0.9% | 14.1µM* | 0.9 | ? | -2.7
CCN1C(=O)CSC1=Nc1ccccc1Cl | 1.7% | -6.5% | 3.0 | -0.3% | 11.1
CC(=O)c1ccc(OCC(=O)c2cc(C)n(-c3ccc4c(c3)OCO4)c2C)cc1 | -1.2% | ? | ? | 10µM* | -8.6
O=C(c1ccc(Cn2cc(Br)cn2)o1)N1N=C(C(F)F)CC1(O)C(F)F (stereo unspecified) | nt | 11.2µM* | -2.6 | -17.5% | 8.2
CCN1C(=O)[C@H]2[C@H]3[C@H](O)[C@H](O)C/C(=N/O[C@@H]4O[C@H](COC(C)=O)[C@@H](OC(C)=O)[C@H](OC(C)=O)[C@H]4OC(C)=O)[C@@H]3CC[C@@H]2C1=O | nt | -20.8%[10 µM] | nt | -5.0%[10 µM] | nt
O=C(c1ccc(Oc2ccc([N+](=O)[O-])cc2)cc1)N1CCCCCC1 | -3.9% | nt | 3.3 | nt | 7.2
Cc1ccc(C(=O)CC(=O)COc2ccc(Cl)cc2)cc1 | 5.0% | 12.6µM* | 0.3 | 10µM* | -17.9
Cc1ccccc1NC1=NCC(c2ccc([N+](=O)[O-])cc2)S1 (stereo unspecified) | 19.1% | ? | -3.1 | 22.4µM* | 10.3
c1ccc(NCc2cccnc2)cc1 | -2.5% | 22.9% | 4.3 | -1.1% | 0.8
COc1ccc(NC(=S)N2CCN(C(c3ccccc3)c3ccccc3)CC2)cc1OC | -7.3% | 8.91µM* | 27.3 | 12.6µM* | 16.8
CC(=O)Nc1ccc(Cc2nc3c([nH]2)c(=O)n(C)c(=O)n3C)cc1 | nt | -8.1% | -1.5 | -2.1% | 8.4
COc1ccc(-n2c(-c3ccc(Cl)cc3)c[nH]c2=S)cc1 | -0.3% | 0.447µM* | -3.0 | 2.82µM* | 15.5
SMILES | uPA surface inh | RORgamma inh | TRPV1 ag | Gal4-VP16 FLuc | TRPV1 PAM
Cc1cc(C(=O)COC(=O)Cc2n[nH]c(=O)c3ccccc23)c(C)n1-c1ccc2c(c1)OCO2 | -4.7% | -18.9% | 8.4 | 17.8µM* | 10.8
O=C(CC(=O)N/N=C/c1ccc(C(=O)O)cc1)NCCc1ccccc1 | 5.3% | -12.8% | 1.5 | -4.4% | ?
CCc1ccc(S(=O)(=O)/N=C2\C=C(Nc3ccc(C(=O)O)cc3)C(=O)c3ccccc32)cc1 | 2.2% | 11.2µM* | ? | ? | 16.4
Oc1ccccc1-c1cc(-c2ccccc2)n[nH]1 | 9.8% | nt | nt | nt | nt
CCN1CCC2(CC1)N=C(c1ccc(F)cc1)C(=S)N2 | 2.2% | 12.6µM* | 5.1 | -4.3% | 6.1
O=C(N/N=C/c1ccc(O)cc1O)c1ccncc1 | ? | -23.1% | 15.3 | 0.2% | 8.6

Bioassay records deposited in PubChem BioAssay by National Center for Advancing Translational Sciences (NCATS).
